Experimental data as given in PubChem BioAssay AID493170 (National Center for Advancing Translational Sciences (NCATS), 2011).
Records with an inconclusive call do not appear. Activity calls are given as the source filed them. Calls follow the shape of the dose curve; as a rule, active = well fitted inhibition curve with a large enough effect; inconclusive = small, poorly fitted or top-dose-only effect, or effect the other way; inactive = flat fitted curve, though single readings scatter.

target: Ubiquitin carboxyl-terminal hydrolase 2 (Homo sapiens) (UniProt O75604); assay: Ub-rhodamine 110 based assay for inhibitors Ubiquitin-specific Protease USP2a; conditions: USP2a Ub-rhodamine110 cleavage, fluorescence; series mostly up to 38.3 µM; activity change, negative = inhibition: at the top concentration; also: nearly all actives have a fitted effect of over 50% in size
Outline: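 5 nM USP2a preincubated with compounds for 30 min at RT in 20 mM Tris-HCl pH 8.0, 2 mM CaCl2, 2 mM beta-mercaptoethanol, 0.05% CHAPS. Cleavage of 150 nM Ub-rhodamine 110 read kinetically (Ex 485/Em 531) for 7 min.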
% is scaled to controls: 0 for no effect and ±100 for the full control effect; potency is read from the fitted curve at half-maximal effect.

Sequence of Ubiquitin carboxyl-terminal hydrolase 2 (Homo sapiens) (O75604 whole entry, looked up): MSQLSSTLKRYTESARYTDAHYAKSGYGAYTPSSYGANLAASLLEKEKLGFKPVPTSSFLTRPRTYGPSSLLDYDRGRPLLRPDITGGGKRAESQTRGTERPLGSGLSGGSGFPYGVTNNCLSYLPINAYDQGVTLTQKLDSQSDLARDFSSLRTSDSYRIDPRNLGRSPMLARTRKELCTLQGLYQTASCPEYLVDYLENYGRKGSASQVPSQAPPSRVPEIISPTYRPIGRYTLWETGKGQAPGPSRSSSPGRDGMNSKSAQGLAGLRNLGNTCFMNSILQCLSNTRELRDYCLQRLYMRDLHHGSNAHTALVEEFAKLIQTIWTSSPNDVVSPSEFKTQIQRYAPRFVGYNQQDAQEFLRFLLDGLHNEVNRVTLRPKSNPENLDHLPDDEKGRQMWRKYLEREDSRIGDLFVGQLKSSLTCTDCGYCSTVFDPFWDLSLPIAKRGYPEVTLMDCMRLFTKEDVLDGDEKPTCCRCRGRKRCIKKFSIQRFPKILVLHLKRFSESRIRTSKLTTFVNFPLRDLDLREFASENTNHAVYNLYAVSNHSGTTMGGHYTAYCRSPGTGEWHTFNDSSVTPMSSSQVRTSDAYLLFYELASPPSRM

Activity change, negative = inhibition, inactive:
O=C(CSCCO)Nc1cccc2ccccc12 -9.63%
COc1ccc(-c2nc(C#N)c(NCC3CCCO3)o2)cc1OC (centres undefined) -6.99%
CCN(CC)c1ccc2nc3ccccc3[n+](CC)c2c1 -12.3%
CCOc1cc(/C=C/c2nc3cc(C)c(C)cc3s2)ccc1OCC(=O)N1CCOCC1 -17%
CC(C)(C)CC(C)(C)c1ccc(OCCOCC[N+](C)(C)Cc2ccccc2)cc1 2.74%
Cc1ccc(Nc2nc(N)nc(CN3CCN(C(=O)c4ccco4)CC3)n2)cc1Cl -14.7%
O=C(N/N=C1\CC(c2ccccc2)Oc2ccccc21)c1ccc(O)cc1 (centres undefined) -26.4%
CCN1C(=O)CSc2ccc(C(=O)NC3CCCCC3)cc21 1.71%
COC1=CCC2([N+](=O)[O-])CN(CCO)CC1([N+](=O)[O-])C2 (centres undefined) 3.44%
Cc1c(C(=O)NCc2c(F)cc(F)cc2F)oc2ccc(S(=O)(=O)N3CCOCC3)cc12 -5.76%
O=C(C1CCCN(S(=O)(=O)c2cccc3cccnc23)C1)N1CCN(c2ccccc2F)CC1 (centres undefined) -17.7%
CCOC(=O)Nc1nnc(CCc2ccccc2)s1 1.11%
COC(=O)c1c(NC(=O)c2cccnc2)sc(C)c1C 0.753%
Cc1cccc(NCc2nc(-c3ccccc3)no2)c1 0.203%
CS(=O)(=O)c1nc(-c2ccc(Br)cc2)cc(-c2ccccc2)c1C#N -17.1%
O=C(c1ccccc1)N1CCN(C(=O)N2CCCCC2)CC1 0.808%
Cc1cccc(Nc2nc(NCc3ccco3)c3ccccc3n2)c1 -11.2%
CCOc1ccc2[nH]c(=O)c(CN(Cc3cccs3)Cc3nnnn3C(C)(C)CC)cc2c1 -23%
CC(C)(C)C1CCC(=NNC(=O)CN(c2ccccc2)S(C)(=O)=O)CC1 (centres undefined) -13.3%
CCCCC1NC(C(=O)O)CS1 (centres undefined) -4.19%
CN(C)C=Nc1ncc2c3ccccc3n(CCN(C)C)c2c1C#N -0.528%
CC[C@]12c3[nH]c4cc(-c5ccco5)ccc4c3CCN1C(=O)[C@@H](CC(=O)NC/C=C(\C)CCC=C(C)C)C[C@@H]2C(=O)N1CCN(C(=O)C2CC2)CC1 -21%
O=C(NCCN1C(=O)CSC1=O)C1CC(=O)N(c2ccccc2)C1 (centres undefined) -2.6%
CCC(=O)c1ccc(OCC(=O)NC2CCN(Cc3ccccc3)CC2)cc1 -5.4%
COc1ccc(-c2nc(Cn3c(SCc4ccc(F)cc4)nc4ccncc43)c(C)o2)cc1OC 3.48%
CC(C)(C)NC(=O)CSc1nc(O)cc(=O)n1-c1ccccc1F -5.04%
O=C(NCc1ccccc1)C1CCC1 -0.863%

Potency, active:
Cc1ccc(N=C2NC(=O)/C(=C/C=C/c3ccco3)S2)cc1 7.08 µM
Cc1ccc(S(=O)(=O)N2[C@@H](c3ccc(C(C)(C)C)cc3)C(C(=O)O)=CC[C@H]2c2cccc(Cl)c2)cc1 5.62 µM
O=C(Nc1ccc2nc(-c3ccco3)c(-c3ccco3)nc2c1)N1CCN(c2ccccn2)CC1 3.55 µM
Cc1ccc(S(=O)(=O)N2[C@@H](c3ccc(C(C)(C)C)cc3)C(C(=O)O)=CC[C@H]2c2ccc(Cl)c(Cl)c2)cc1 10 µM
C=CCSC1=N/C(=C\C=C\c2ccco2)C(=O)S1 10 µM
O=C(OCC1OC(n2ncc(=O)[nH]c2=O)C(OC(=O)c2ccccc2)C1OC(=O)c1ccccc1)c1ccccc1 (centres undefined) 4.47 µM
O=C(Nc1nnc(SCCC2OCCO2)s1)C1CC(=O)N(c2ccc(F)cc2)C1 (centres undefined) 7.94 µM
COc1ccc2[nH]c(=O)c(CN(C3CCCCC3)C(c3nnnn3Cc3ccco3)C(C)C)cc2c1 (centres undefined) 3.98 µM
Cc1cc(NS(=O)(=O)c2ccc(Nc3nc(-c4ccc(C)c(C)c4)cs3)cc2)no1 10 µM
Cc1ccc(-c2nc(N/N=C/c3ccncc3)c3ccccc3n2)cc1 11.2 µM
CCCCC1CCC(C(=O)Nc2ccc(S(=O)(=O)Nc3nccs3)cc2)CC1 (centres undefined) 10 µM
Cc1ccc(OCC(=O)Nc2ccc(N3CCCC3)cc2)cc1C 10 µM
